The structures appear in SMILES notation. This is part of a sample that, as a whole, favours compounds with a hit. Of some 79,000 tested, about 15% had one in any assay. Unmarked numbers belong to inactive results. Activity calls are given as the source filed them. No stated cut-off is given here; in the data, active means growth inhibition above about 70%; inactive means the rest.

A short description of assay [1]: NCI Yeast Anticancer Drug Screen. Data for the rad50 strain (AID 155).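 Further: 0% = growth of vehicle-only cultures of the same strain.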 The settings on record: S. cerevisiae rad50 strain growth inhibition, hits give high values. Put shortly: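 Genetically altered yeast (DNA repair pathway); compound treatment; growth inhibition vs vehicle ctrl.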
Assay [2] is described as follows: NCI Yeast Anticancer Drug Screen. Data for the mec2-1 strain (AID 157). The conditions noted are these: S. cerevisiae mec2-1 strain, hits give high values. In short, it runs like this: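 Mutant yeast (mec2-1) grown with compound; growth inhibition relative to vehicle control reported.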
A short description of assay [3]: NCI Yeast Anticancer Drug Screen. Data for the sgs1 mgt1 strain (AID 161).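 Further: 0% = growth of cultures given vehicle only.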 The settings on record: S. cerevisiae sgs1 mgt1 strain, hits give high values. Put shortly: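 Percent growth inhibition was derived by comparing compound-exposed mutant yeast with vehicle-exposed cultures. The strain carries alterations in DNA damage repair.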
The nature of assay [4]: NCI Yeast Anticancer Drug Screen. Data for the cln2 rad14 strain (AID 165).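 Further: 0% = growth equal to vehicle treated cultures.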 The settings on record: S. cerevisiae cln2 rad14 strain, hits give high values. In short, it runs like this:
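Readout is yeast growth inhibition versus vehicle-treated controls, using a strain with cln2 and rad14 alterations exposed to compound.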

Assay [5] in a line: NCI Yeast Anticancer Drug Screen. Data for the bub3 strain (AID 167). The conditions noted are these: S. cerevisiae bub3 mutant strain, hits give high values. Put shortly: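 Yeast carrying a defined mutation is treated with each compound, and growth is compared with that of vehicle-exposed cells to give inhibition.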
The nature of assay [6]: NCI Yeast Anticancer Drug Screen. Data for the mlh1 rad18 strain (AID 175). The settings on record: S. cerevisiae mlh1 rad18 strain growth inhibition, hits give high values. Put shortly:
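Genetically defined yeast (DNA repair-deficient) exposed to compounds; growth inhibition determined relative to vehicle.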

Setting [7] is: at 5.0 µM (retest, dose inferred, filed as 0.5).
[8] abbreviates: at 50.0 µM (retest, dose inferred, filed as 5.0).

Take `NSc1ccccn1`: the growth inhibition in assay [1] (setting [7]) is 7%; in assay [1] (setting [8]), 74% (active); in assay [1] (at 50.0 µM), 90.4% (active); in assay [2] (setting [7]), 9%; in assay [2] (setting [8]), 93% (active); in assay [2] (at 50.0 µM), 93.5% (active). Further, the growth inhibition in assay [3] (setting [7]) was 11%; in assay [3] (setting [8]), 79% (active); in assay [3] (at 50.0 µM), 97.8% (active); in assay [4] (setting [7]) it was 29%; in assay [4] (setting [8]) it was 84% (active); in assay [4] (at 50.0 µM), 89.7% (active). Also, the growth inhibition is 3% in assay [5] (setting [7]); 92% (active) in assay [5] (setting [8]); 99% (active) in assay [5] (at 50.0 µM); 4% in assay [6] (setting [7]); 85% (active) in assay [6] (setting [8]); 96.7% (active) in assay [6] (at 50.0 µM).
As to `C=C1CC2(C[C@@H](c3ccccc3)O[C@@H](c3ccccc3)C2)OC1=O` (stereo not given in full), the growth inhibition was 20% in assay [1] (setting [7]); 97% (active) in assay [1] (setting [8]); 95% (active) in assay [1] (at 50.0 µM); 4% in assay [2] (setting [7]); 98% (active) in assay [2] (setting [8]); 94.6% (active) in assay [2] (at 50.0 µM). The growth inhibition was 2% in assay [3] (setting [7]); 98% (active) in assay [3] (setting [8]); 94.5% (active) in assay [3] (at 50.0 µM); 35% in assay [4] (setting [7]); 97% (active) in assay [4] (setting [8]); 90.5% (active) in assay [4] (at 50.0 µM). Further, the growth inhibition in assay [5] (setting [7]) was 33%; in assay [5] (setting [8]), 98% (active); in assay [5] (at 50.0 µM), 95.2% (active); in assay [6] (setting [7]), 15%; in assay [6] (setting [8]), 98% (active); in assay [6] (at 50.0 µM), 92.5% (active).
Take `CCOCCOC(=O)c1cc([N+](=O)[O-])cc([N+](=O)[O-])c1`: the growth inhibition in assay [1] (setting [7]) was -4%; in assay [1] (setting [8]), 94% (active); in assay [1] (at 50.0 µM), 60.2%; in assay [2] (setting [7]), -5%; in assay [2] (setting [8]), 98% (active); in assay [2] (at 50.0 µM), 66.3%. In addition, the growth inhibition in assay [3] (setting [7]) is -3%; in assay [3] (setting [8]) it was 93% (active); in assay [3] (at 50.0 µM), 53.8%; in assay [4] (setting [7]), -3%; in assay [4] (setting [8]), 41%; in assay [4] (at 50.0 µM) it was -1.5%. Besides, the growth inhibition was -8% in assay [5] (setting [7]); 94% (active) in assay [5] (setting [8]); 91.7% (active) in assay [5] (at 50.0 µM); 2% in assay [6] (setting [7]); 98% (active) in assay [6] (setting [8]); 95.9% (active) in assay [6] (at 50.0 µM).
As to `Cc1cc(=O)n(C)c2c(C)cccc12`, the growth inhibition was -163% in assay [1] (setting [7]); -139% in assay [1] (setting [8]); 12.9% in assay [1] (at 50.0 µM); -47% in assay [2] (setting [7]); -47% in assay [2] (setting [8]); 15.9% in assay [2] (at 50.0 µM). For the same compound, the growth inhibition is -60% in assay [3] (setting [7]); -57% in assay [3] (setting [8]); 12.4% in assay [3] (at 50.0 µM); -56% in assay [4] (setting [7]); -50% in assay [4] (setting [8]); 46.3% in assay [4] (at 50.0 µM). For the same compound, the growth inhibition is -73% in assay [5] (setting [7]); -72% in assay [5] (setting [8]); -2.85% in assay [5] (at 50.0 µM); -145% in assay [6] (setting [7]); -107% in assay [6] (setting [8]); 10.2% in assay [6] (at 50.0 µM).
Turning to `O=C(O)c1cc2ccc3cccc4ccc(c1)c2c34`, the growth inhibition is 4% in assay [1] (setting [7]); 93% (active) in assay [1] (setting [8]); 80.3% (active) in assay [1] (at 50.0 µM); 1% in assay [2] (setting [7]); 89% (active) in assay [2] (setting [8]); 70.7% (active) in assay [2] (at 50.0 µM). Moreover, the growth inhibition is 3% in assay [3] (setting [7]); 94% (active) in assay [3] (setting [8]); 87.3% (active) in assay [3] (at 50.0 µM); -4% in assay [4] (setting [7]); 92% (active) in assay [4] (setting [8]); 77.8% (active) in assay [4] (at 50.0 µM). For the same compound, the growth inhibition was -3% in assay [5] (setting [7]); 90% (active) in assay [5] (setting [8]); 88.4% (active) in assay [5] (at 50.0 µM); 9% in assay [6] (setting [7]); 94% (active) in assay [6] (setting [8]); 86% (active) in assay [6] (at 50.0 µM).
In the case of `CCCCc1ccc(Nc2nc(N)c3[nH]cnc3n2)cc1`, the growth inhibition in assay [1] (setting [7]) was 19%; in assay [1] (setting [8]) it was 35%; in assay [1] (at 50.0 µM), 82.1% (active); in assay [2] (setting [7]), 25%; in assay [2] (setting [8]) it was 26%; in assay [2] (at 50.0 µM), 84% (active). Further, the growth inhibition in assay [3] (setting [7]) is 18%; in assay [3] (setting [8]), 31%; in assay [3] (at 50.0 µM), 36.1%; in assay [4] (setting [7]), 21%; in assay [4] (setting [8]), 34%; in assay [4] (at 50.0 µM), 16.7%. In addition, the growth inhibition was 16% in assay [5] (setting [7]); 31% in assay [5] (setting [8]); 34.7% in assay [5] (at 50.0 µM); 22% in assay [6] (setting [7]); 40% in assay [6] (setting [8]); 91.6% (active) in assay [6] (at 50.0 µM).
`CCOC(=O)c1cc(C)ccc1-c1ccc(C)cc1C(=O)OCC`: the growth inhibition in assay [1] (setting [7]) was 1%; in assay [1] (setting [8]), 29%; in assay [1] (at 50.0 µM), 57.6%; in assay [2] (setting [7]), -10%; in assay [2] (setting [8]), 8%; in assay [2] (at 50.0 µM), 67.8%. For the same compound, the growth inhibition in assay [3] (setting [7]) is 1%; in assay [3] (setting [8]), 68%; in assay [3] (at 50.0 µM) it was 77% (active); in assay [4] (setting [7]) it was -1%; in assay [4] (setting [8]), 17%; in assay [4] (at 50.0 µM), 3.55%. The growth inhibition in assay [5] (setting [7]) was 6%; in assay [5] (setting [8]), 46%; in assay [5] (at 50.0 µM), 86.8% (active); in assay [6] (setting [7]), 2%; in assay [6] (setting [8]), 28%; in assay [6] (at 50.0 µM), 75.5% (active).
As to `O=[N+]([O-])c1cc(C(F)(F)F)cc([N+](=O)[O-])c1CCl`, the growth inhibition was 100% (active) in assay [1] (setting [7]); 100% (active) in assay [1] (setting [8]); 99.7% (active) in assay [1] (at 50.0 µM); 100% (active) in assay [2] (setting [7]); 100% (active) in assay [2] (setting [8]); 99.8% (active) in assay [2] (at 50.0 µM). In addition, the growth inhibition in assay [3] (setting [7]) was 100% (active); in assay [3] (setting [8]), 100% (active); in assay [3] (at 50.0 µM), 99.6% (active); in assay [4] (setting [7]), 100% (active); in assay [4] (setting [8]), 100% (active); in assay [4] (at 50.0 µM), 99.4% (active). Further, the growth inhibition in assay [5] (setting [7]) is 100% (active); in assay [5] (setting [8]), 100% (active); in assay [5] (at 50.0 µM), 99.4% (active); in assay [6] (setting [7]), 100% (active); in assay [6] (setting [8]), 100% (active); in assay [6] (at 50.0 µM) it was 99.7% (active).
Turning to `CCCNCCCC(C)Nc1cc(OC)cc2c(C)ccnc12` (stereo not given), the growth inhibition is 17% in assay [1] (setting [7]); 73% (active) in assay [1] (setting [8]); 66.4% in assay [1] (at 50.0 µM); 8% in assay [2] (setting [7]); 48% in assay [2] (setting [8]); 55.2% in assay [2] (at 50.0 µM). Further, the growth inhibition in assay [3] (setting [7]) is 20%; in assay [3] (setting [8]), 78% (active); in assay [3] (at 50.0 µM) it was 41.9%; in assay [4] (setting [7]), 2%; in assay [4] (setting [8]), 46%; in assay [4] (at 50.0 µM) it was 27.1%. The growth inhibition was -6% in assay [5] (setting [7]); 80% (active) in assay [5] (setting [8]); 53.7% in assay [5] (at 50.0 µM); 11% in assay [6] (setting [7]); 86% (active) in assay [6] (setting [8]); 59.2% in assay [6] (at 50.0 µM).
In the case of `O=C1C(=O)C(Cc2ccccc2)(c2ccccc2)C(=O)N1c1ccccc1` (stereo not given), the growth inhibition was 0% in assay [1] (setting [7]); 42% in assay [1] (setting [8]); 68.2% in assay [1] (at 50.0 µM); -3% in assay [2] (setting [7]); 59% in assay [2] (setting [8]); 6.25% in assay [2] (at 50.0 µM). Also, the growth inhibition is -2% in assay [3] (setting [7]); 70% (active) in assay [3] (setting [8]); 54.6% in assay [3] (at 50.0 µM); 3% in assay [4] (setting [7]); 22% in assay [4] (setting [8]); -9.8% in assay [4] (at 50.0 µM). The growth inhibition in assay [5] (setting [7]) is -1%; in assay [5] (setting [8]), 52%; in assay [5] (at 50.0 µM) it was 10.3%; in assay [6] (setting [7]), 1%; in assay [6] (setting [8]) it was 62%; in assay [6] (at 50.0 µM), 40.4%.
